Screening data: PubChem, National Center for Advancing Translational Sciences (NCATS)
Many of the other results were omitted from the sample, so hits are more common in it than they were.
12-LOX inh – Primary qHTS assay for inhibitors of human arachidonate 12S-lipoxygenase (ALOX12): Round 2. Polyunsaturated fatty acid lipoxygenase ALOX12 (Homo sapiens), P18054. 580,000 tested, 1.1% active. purified 12hLO, xylenol orange hydroperoxide absorbance. Potency, µM (doses to about 108 µM), without a hit: at the highest dose activity change, negative = inhibition, usual class: inhibitors; note: potency is the fitted concentration of half-maximal effect
Target sequence (P18054 whole entry, looked up): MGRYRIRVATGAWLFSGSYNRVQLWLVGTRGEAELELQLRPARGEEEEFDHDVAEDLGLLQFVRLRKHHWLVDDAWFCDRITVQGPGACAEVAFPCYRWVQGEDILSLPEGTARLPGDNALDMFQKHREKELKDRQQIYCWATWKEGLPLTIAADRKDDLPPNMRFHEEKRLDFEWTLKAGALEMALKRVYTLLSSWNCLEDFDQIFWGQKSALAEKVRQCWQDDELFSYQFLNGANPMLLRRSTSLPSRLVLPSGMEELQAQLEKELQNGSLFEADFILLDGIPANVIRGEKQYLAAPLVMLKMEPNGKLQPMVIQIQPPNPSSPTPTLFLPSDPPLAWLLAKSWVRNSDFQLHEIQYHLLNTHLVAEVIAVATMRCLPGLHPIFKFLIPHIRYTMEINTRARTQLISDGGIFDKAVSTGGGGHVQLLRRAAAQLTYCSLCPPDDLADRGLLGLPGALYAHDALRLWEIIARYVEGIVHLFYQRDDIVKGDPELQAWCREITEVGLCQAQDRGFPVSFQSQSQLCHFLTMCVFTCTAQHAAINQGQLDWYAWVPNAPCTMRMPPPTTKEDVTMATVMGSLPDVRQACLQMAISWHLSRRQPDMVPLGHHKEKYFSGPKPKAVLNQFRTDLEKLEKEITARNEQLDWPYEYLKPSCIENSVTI
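Purified human 12hLO (150 nM final) in 25 mM Hepes, 0.01% Triton X-100, pH 7.0 was preincubated 15 min at room temperature with compound. Then 40 uM arachidonic acid was added, 30 min. Hydroperoxide was read by Fe-XO absorbance ratio 573/405 nm.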
TDP1 cell noCPT – qHTS for Inhibitors of human tyrosyl-DNA phosphodiesterase 1 (TDP1): qHTS in cells in absence of CPT | DT40 Tdp1-/- hTDP1 cells, no CPT, ATP luminescence, 48 h | Potency, µM (series often up to 46.2 µM), without a hit: top-dose activity change, negative = growth inhibition, most hits filed as inhibitors | 420,000 tested, 15% active | AID 686978, 2013; note: potency is the fitted concentration of half-maximal effect; nearly all actives have a fitted effect of over 55% in size
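Seeded 400 DT40-hTDP1 cells/well (vehicle DMSO, no 20 nM CPT); pinned compounds; ≥48 hr at 37 °C; CellTiter-Glo luminescence as viability measure.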
HT1080 IDH1KD tx – qHTS for induction of synthetic lethality in tumor cells producing 2HG: qHTS for the HT-1080-IDH1KD cell line | 360,000 tested, 2% active | HT-1080 IDH1 knockdown viability, ATP luminescence, 48 h | AID 686971, 2013 | Potency, µM (top dose mostly 46.1 µM), for inactives: at the highest dose activity, negative = toxicity, usual class: cytotoxic;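 note: potency is the fitted concentration of half-maximal effect; 0% = DMSO wells and -100% = cell-free medium wells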
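After a 2 h attachment period, IDH1KD HT-1080 cells took pin-transferred compound for 48 h at 37 °C; ATP-based luminescence after 10 min room-temperature reagent incubation reported viability.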
IL-1B inflam inh – qHTS for Inhibitors of Inflammasome Signaling: IL-1-beta AlphaLISA Primary Screen | THP-1 LPS/ATP IL-1B secretion, AlphaLISA, 16 h; hits give low values | activity change, % at 57.5 µM | 360,000 tested, 4.7% active; in the data active = activity change below about -50%; inconclusive = mostly about -30% to -49%
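Secreted IL-1B measured by AlphaLISA bead assay after 16 h compound exposure of THP-1 cells; compounds (final up to 57.5 uM) added 1 h before LPS (250 ng/mL) and ATP (1.25 mM) stimulation; lower signal means less secretion.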
HT1080NT lethal – qHTS for induction of synthetic lethality in tumor cells producing 2HG: qHTS for the HT-1080-NT fibrosarcoma cell line | Potency, µM (series often up to 46.1 µM), inactives show top-dose activity, negative = less viability, most hits filed as cytotoxic | HT-1080-NT fibrosarcoma viability, CellTiter-Glo ATP luminescence, 48 h | 360,000 tested, 1.6% active;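 note: NT is the 2HG producing partner of a matched IDH1 knockdown line; potency is the fitted concentration of half-maximal effect; 0% = DMSO-treated cells and -100% = media-only wells without cells; nearly all actives have a fitted effect of over 55% in size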
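HT-1080-NT fibrosarcoma cells (2HG-overproducing), 750 cells/well in RPMI with 5% FBS, dosed after 2 h and incubated 48 h at 37C. CellTiter-Glo luminescence normalized to DMSO and no-cell wells; concentration-response curves fitted and classed.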
DT40 TDP1 CPT – qHTS for Inhibitors of human tyrosyl-DNA phosphodiesterase 1 (TDP1): qHTS in cells in presence of CPT; 420,000 tested, 12% active; chicken DT40 Tdp1-/-;hTDP1 cells + 20 nM CPT, ATP luminescence, 48 h; AID 686979, 2013; Potency, µM (titrated, usually from 46.2 µM), for inactives: top-dose activity change, negative = growth inhibition, actives largely listed as inhibitors; note: potency is the fitted concentration of half-maximal effect; nearly all actives have a fitted effect of over 55% in size
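Chicken DT40 Tdp1-/- cells complemented with human TDP1, 400 cells/well, exposed to compounds plus 20 nM camptothecin for at least 48 h at 37 C; viability read as ATP content by CellTiter-Glo luminescence.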
* hit, by the source's call; u = inconclusive; x = no result given; [ ] = another dose, or the depositor's remark. Unless noted, calls come from the whole dose curve; as a rule, active = well fitted curve in the direction sought with a large enough effect; inconclusive = small, poorly fitted or top-dose-only effect, or another doubt; inactive = no such curve, though single readings can be large; an effect the other way counts as inactive or inconclusive. Unless noted, % is set by controls: 0 for no effect and ±100 for the full control effect.

SMILES | 12-LOX inh | TDP1 cell noCPT | HT1080 IDH1KD tx | IL-1B inflam inh | HT1080NT lethal | DT40 TDP1 CPT
Brc1ccc2nc(-c3ccco3)c(CC3CCCCC3)n2c1 | 16µM* | u | u | -5 | -25% | u
CC(C)CNc1nc(C(=O)Nc2ccc(Cn3cncn3)cc2)cs1 | 17% | x | x | x | x | x
COC(=O)c1ccc(Nc2nnc(-c3ccc(C)c(S(=O)(=O)N4CCN(C)CC4)c3)c3ccccc23)cc1 | u | 23µM* | x | x | x | u
CC(C)n1nc(C(=O)NCc2ccc3c(c2)OCO3)c2ccccc2c1=O | u | 21µM* | -2% | 28 | -2% | 16µM*
O=C(OCCOc1cccc(Cl)c1)c1cc(=O)c2ccccc2o1 | 4% | x | x | x | x | x
CC(=O)N[C@@H]1CN(C(=O)CCCS(N)(=O)=O)C[C@H]1c1ccc(C)cc1 | 69% | x | x | x | x | x
Cc1ccsc1C(=O)NCC1Cn2cccc2CN1C (stereo unspecified) | 279% | x | x | x | x | x
CCOC(=O)c1oc2c(c1C)C(=O)CSC2 | 10% | x | x | x | x | x
CC(=O)c1cccc(OCC(=O)c2cc(C)n(-c3cc(C)on3)c2C)c1 | 0% | 18µM* | -30% | -17 | -16% | 18µM*
Cc1ccc2nc(-c3ccsc3)c(NC3CCCC3)n2c1 | -4% | 13µM* | 5% | 19 | 4% | 10µM*
CN1CCc2c(sc(NC(=O)Cc3ccccc3)c2C#N)C1 | u | -12% | 2% | -14 | -9% | 2%
Cc1ccc2c(COC(=O)c3cccs3)cc(=O)oc2c1C | -23% | x | x | x | x | x
OC(COc1cc(Cl)c(Cl)cc1Cl)CN1CCN(c2ncccn2)CC1 (stereo unspecified) | u | u | -1% | -16 | 7% | 18µM*
CSC(C)C(=O)NC(C)c1ccccc1Br (stereo unspecified) | 7% | x | x | x | x | x
O=C(CSc1ncnc2sc(-c3ccccc3)cc12)NC1CCS(=O)(=O)C1 (stereo unspecified) | -5% | 15µM* | 2% | -66* | 2% | -52%
CCOC(=O)C1CCN(c2nc3cc(OC)ccc3cc2C#N)CC1 | -12% | -14% | 2% | 9 | 7% | -17%
Cc1nn(C)c2sc(C(=O)NCCc3ccc(C(=O)O)cc3)cc12 | -24% | x | x | x | x | x
COc1ccc(N2CCCn3c2nc2c3c(=O)n(CCc3ccccc3)c(=O)n2C)cc1 | 0% | 15µM* | 7% | -24 | 3% | u
O=C(/C=C/c1ccc(-c2ccccc2Cl)o1)c1ccc(F)cc1 | 11µM* | x | x | x | x | x
COc1cc(F)ccc1-c1ccnc2nc(Cc3ccc(F)cc3)nn12 | 49% | x | x | x | x | x
CCCOc1ccc(Cn2cnc3ccccc32)cc1 | 9% | 13µM* | -13% | -13 | -6% | u
COc1ccccc1N1CCN(C(=O)COCC(=O)NCCc2ccccc2)CC1 | 3% | x | x | x | x | x
COc1cc(C(C(=O)NC2CCCCC2)N(C(=O)Cc2c[nH]c3ccccc23)c2ccc(C)cc2)cc(OC)c1OC (stereo unspecified) | -9% | 26µM* | -11% | -16 | -4% | 23µM*
O=C(OC1C=CC2COC1O2)c1ccccc1 (stereo unspecified) | 1% | x | x | x | x | x
CCc1ccc(-c2cc(C)no2)cc1S(=O)(=O)NCCN1CCC(C)CC1 | -2% | u | -23% | u | -28% | u
SMILES | 12-LOX inh | TDP1 cell noCPT | HT1080 IDH1KD tx | IL-1B inflam inh | HT1080NT lethal | DT40 TDP1 CPT
Cc1cccc(NC(=S)NC(=O)c2cccs2)n1 | 16% | -13% | 5.6µM* | 33 | 1.3µM* | -1%
COc1ccc(CN(C)C[C@@H]2OCCCC[C@H](C)Oc3ccc(NC(=O)Nc4ccc(F)cc4)cc3C(=O)N([C@H](C)CO)C[C@H]2C)cc1 | u | u | u | u | 21µM* | u
CN1/C(=C\C=C2/SC(=S)NC2=O)C(C)(C)c2ccccc21 | -19% | 5.8µM* | -11% | 27 | -4% | 8.2µM*
O=C(COc1ccccc1[N+](=O)[O-])OCCCOC(=O)COc1ccccc1[N+](=O)[O-] | -2% | -10% | -2% | 1 | 2% | 4%
COc1ccc(C(=O)N2CCN(Cc3ccccn3)CC2)cc1 | u | 18% | 5% | -14 | 1% | 4%
CCN(CC)C(=O)CSc1ncnc2sc(-c3ccccc3)cc12 | -14% | u | -18% | 0 | -6% | u
COc1ccc(COc2ncnc3ccc(Br)cc23)cc1F | -30% | -29% | -24% | -65* | -18% | -5%
